These results are taken from PubChem BioAssay (EPA / NIEHS).

Activity calls are given as the source filed them. How the source made its calls: active means hit-call score of the fitted dose curve at least 0.9, where 1 is the maximum; inactive means score below 0.9.

Read-out in this assay: growth arrest and DNA damage 45 (GADD45B), GADD45B (gene 4616)
The assay can be described thus: LTEA_HepaRG_GADD45B: Life Technologies and Expression Analysis (LTEA) Assay for growth arrest and DNA damage 45 (GADD45B) using HepaRG (AID 2283461). The conditions noted are these: mRNA level, 48 h; actives raise or lower the signal. How it is done:
LTEA_HepaRG is a cell based, multiplexed-readout assay that uses HepaRG, a human liver cell line, with measurements taken at 48 hours after chemical dosing on a 96-well plate.LTEA_HepaRG_GADD45B is one of 102 assay component(s) measured in the LTEA HepaRG cell culture assay. It is a marker of Cell proliferation, survival, death.Data from the assay component LTEA_HepaRG_GADD45B was analyzed into 1 endpoint. This assay endpoint, LTEA_HepaRG_GADD45B, was analyzed with bidirectional fitting relative to DMSO as the negative control and baseline of activity. Using a type of inducible reporter, measures of mRNA induction for gain or loss-of-signal activity can be used to understand regulation of transcription factor activity. To generalize the intended target to other relatable targets, this assay endpoint is annotated to the mutagenicity response intended target family, where the subfamily is Cell proliferation, survival, death.
A total of 1060 chemcials from the ToxCast library were tested in eight-point concentration-response experiments. Cell culture and cytotoxicity assays were conducted at Thermo Fisher Scientific's Custom Services facility (Madison, WI). A single lot of human HepaRG cells (Thermo Fisher Scientific, Frederick, MD) was used for the cell culture experiments. 96-well format collagen type I coated plates of human HepaRG cells were prepared using established methods. Briefly, cryopreserved HepaRG cells were thawed, plated at a density of approximately 100,000 cells/well in HepaRG Thaw, Plate, and General Purpose media (HPRG770, Thermo Fisher Scientific), and incubated for 48 hours. 0.5% DMSO was selected as vehicle control to balance the requisite need of DMSO in HepaRG cultures to maintain differentiation (for example, baseline metabolism, proportions of hepatocytes vs. cholangiocytes), while enabling further hepatic receptor pathway activation (for example, PXR and CAR) in response to chemical exposure. 48 hours after plating, the culture medium was replaced with HepaRG Serum-Free Incudtion Media. Cells were exposed to each test chemical in duplicate and maintained in CO2 incubators for another 48 hours. Chemical plates were thawed to room temperature and 200x concentrations of treatment groups were prepared. 8-point conentration-reponse curves were made with the highest exposure at 100 uM, followed by half-log dilutions, all in 0.5% DMSO. Each test plate contained variouse controls, induction positive controls (1mM phenobarbital), cytotoxicity positive controls ([…] aflatoxin B1), vehicle controls (0.5% DMSO), and total lysis controls (0.5% DMSO). Cell morphology images were taken using an Essen IncuCyte FLR automated microscope, with six 96-well plates imaged in about 24 minutes. Images were captured and exported and JPEG files. Spent culture media was transfered to black-well plates for the LDH assay, and remaining media was sorted at -80 C for later use. Cells were treated with RLT buffer and frozen until shipped for gene expression analysis. Total RNA was isolated from the cell suspension in 75 uL of Buffer RLT (Qiagen, Germantown, MD 20874) by Quintiles/Expression Analysis (Durham, NC) using a custom isolation procedure. Total RNA from each plate well was transferred to a preamplification plate. Fluidigm's 96.96 Dynamic ArrayTM (Fluidigm, Amsterdam, the Netherlands) technology was used for gene expression analyses by quantitative reverse transcription polymerase chain reaction (qRT-PCR, performed by Quintiles/Expression Analysis, Durham, NC)89. Standard TaqManTM Assays (Applied Biosystems/ThermoFisher Scientific, Foster City, CA) were used to assess the expression of 93 genes selected based on their selectivity and sensitivity to important hepatic receptors known to be modulated by environmental chemicals; importance in human hepatocyte functionality; and hepatotoxicity. […]
Turning to `CCCCOCN(C(=O)CCl)c1c(CC)cccc1CC`, the call was inactive.
Same read-out and setting: next, `COCc1cnc(C2=NC(C)(C(C)C)C(=O)N2)c(C(=O)O)c1` (stereo not given): “inactive”; `CC(C)N1C(=O)c2ccccc2NS1(=O)=O`: “inactive”.
For the molecule `CCCCC(O)(Cn1cncn1)c1ccc(Cl)cc1Cl` (stereo not given), the outcome was inactive.
On the same count and under the same terms, then `COc1cc(Cl)c(OC)cc1Cl`, with “inactive”.
As to `CCOC(=O)C(C)OC(=O)c1cc(Oc2ccc(C(F)(F)F)cc2Cl)ccc1[N+](=O)[O-]` (stereo not given), the AC50 is 32.2 µM (active).
In the case of `Cc1cc(C)nc(Nc2ccccc2)n1`, the call was inactive.
Still for that read-out and setting: then `C=CCOC(=O)C(C)(C)OC(=O)c1cc(-n2c(=O)cc(C(F)(F)F)n(C)c2=O)ccc1Cl`, with “inactive”.
As to `CCSC(=O)N1CCCCCC1`, the call was inactive.
With `O=C(Nc1ccccc1-c1ccc(Cl)cc1)c1cccnc1Cl`, the molecule was called inactive.
Take `CS(=O)(=O)c1ccc(C(=O)C2C(=O)CCCC2=O)c([N+](=O)[O-])c1`: the outcome was inactive.
On the same count and under the same terms, then `COP(=S)(OC)Oc1ccc([N+](=O)[O-])c(C)c1`, with “inactive”.
On the same count and under the same terms, then `CC1(C)CON(Cc2ccccc2Cl)C1=O`, with “inactive”.
Still for that read-out and setting: next, `CNC(=O)N(C)c1nnc(C(C)(C)C)s1`: “inactive”.
Take `CC(C)NC(=O)N1CC(=O)N(c2cc(Cl)cc(Cl)c2)C1=O`: the AC50 was 26.3 µM (active).
For the molecule `Cc1nc(N(C)C)nc(OC(=O)N(C)C)c1C`, the molecule was called inactive.
`O=P(O)(O)CCCl`: the molecule was called inactive.
For `CC(C)Oc1cccc(NC(=O)c2ccccc2C(F)(F)F)c1`, the result was inactive.
Take `Nc1c(Cl)c(Cl)nc(C(=O)O)c1Cl`: the call was inactive.
`CCCN(CC)CC1COC2(CCC(C(C)(C)C)CC2)O1` (stereo not given): the outcome was inactive.
Still for that read-out and setting: then `O=C(O)c1c(Cl)ccc2cc(Cl)cnc12`, with “inactive”.
The same measure, in the same setting: then `Cc1c(COC(=O)[C@@H]2[C@H](/C=C(\Cl)C(F)(F)F)C2(C)C)cccc1-c1ccccc1`, with “inactive”.
Turning to `COC(=O)N(C(=O)N1CO[C@@]2(C(=O)OC)Cc3cc(Cl)ccc3C2=N1)c1ccc(OC(F)(F)F)cc1`, the concentration at half-maximal activity (AC50) is 8.78 µM (active).
Take `CCOc1nc(F)cc2nc(S(=O)(=O)Nc3c(Cl)cccc3Cl)nn12`: the call was inactive.
Same read-out and setting: then `CCNP(=S)(OC)O/C(C)=C/C(=O)OC(C)C` (stereo not given), with “inactive”; and `CCOP(=O)(OCC)Oc1nc(Cl)c(Cl)cc1Cl`, with “inactive”; and `CCCC(=NOCC)C1=C(O)CC(CC(C)SCC)CC1=O` (stereo not given), with “inactive”.
For `CCN(CC)c1nc(C)cc(OP(=S)(OC)OC)n1`, the molecule was called inactive.
Turning to `C=C(C)CN(CC)c1c([N+](=O)[O-])cc(C(F)(F)F)cc1[N+](=O)[O-]`, the molecule was called inactive.
Still for that read-out and setting: then `COc1ccc(-c2ccccc2)cc1NNC(=O)OC(C)C`, with “inactive”.
On to `N#Cc1c(Cl)cccc1Cl`, for which the call was inactive.
Same read-out and setting: then `COC(=O)NS(=O)(=O)c1ccc(N)cc1`, with “inactive”; and `Nc1c(Cl)c(F)nc(OCC(=O)O)c1Cl`, with “inactive”.
On to `CC(C)(C)C(=O)C(Oc1ccc(Cl)cc1)n1cncn1` (stereo not given), for which the molecule was called inactive.
On the same count and under the same terms, next, `OC(c1ccc(Cl)cc1)(c1ccc(Cl)cc1)C(Cl)(Cl)Cl`: “inactive”; `CC1(C)C(C(=O)OC(C#N)c2cccc(Oc3ccccc3)c2)C1(C)C` (stereo not given): “inactive”.
`CCC(C)n1c(=O)[nH]c(C)c(Br)c1=O` (stereo not given): the AC50 was 28.5 µM (active).
For the molecule `N#CN=C1SCCN1Cc1ccc(Cl)nc1`, the molecule was classed as inactive.
Consider `COC(=O)c1c(C(F)F)nc(C(F)(F)F)c(C2=NCCS2)c1CC(C)C`, for which the molecule was classed as inactive.
On the same count and under the same terms, next, `CCCCC(C#N)(Cn1cncn1)c1ccc(Cl)cc1` (stereo not given): “inactive”.
